Data published in PubChem BioAssay (Tox21).
Inconclusive results are not listed. The source made the active and inactive calls. Unless noted, calls follow the shape of the dose curve; as a rule, active = well fitted cell-killing curve with a large enough effect in the repeat runs; inconclusive = weak or mixed curves; inactive = no such curve, though single readings can be large or run the other way.

Assay: qHTS assay for small molecule activators of the heat shock response signaling pathway (AID 743210; active = well fitted activation curve with a large enough effect in the signal ratio in the repeat runs, with a control signal flat, not every such curve was filed as active; the % refers to the signal ratio;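 also: HeLa cells with beta-lactamase reporter driven by heat shock elements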)
Conditions: HeLa HSE-bla reporter, beta-lactamase ratio, 5 h; series mostly up to 62.6 µM; activation: at the top concentration
Procedure, shortened: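 HeLa HSE-bla cells, overnight plating; cpd in DMSO 5 h, 37 C; LiveBLAzer B/G FRET substrate 2.5 h RT; fluorescence intensity read.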
% is scaled to controls: 0 for no effect and ±100 for the full control effect.

Row | SMILES | activation
1 | NS(=O)(=O)c1cc2c(cc1Cl)NC(CC1CCCC1)NS2(=O)=O (centres undefined) | -0.0465% (inactive)
2 | CC(=O)c1ccc(OCC(=O)N2CCCCC2)cc1 | -0.396% (inactive)
3 | O=S(=O)(O)CCO | -0.248% [at 81.1 µM] (inactive)
4 | CNCc1ccccc1 | -2.6% (inactive)
5 | CN=C(NC#N)NCCSCc1csc(N=C(N)N)n1 | -0.0873% (inactive)
6 | C=C[Si](C)(C)O[Si](C)(C)C=C | -1.23% (inactive)
7 | COc1ccc(N=Nc2cc(C)c(N=Nc3ccc(S(=O)(=O)O)cc3)cc2OC)cc1 | -3% (inactive)
8 | O=C1OC(=O)c2ccccc21 | -0.526% (inactive)
9 | CC(=O)OC(C)c1ccccc1 (centres undefined) | 1.2% (inactive)
10 | O=S1(=O)CCCC1 | -1.59% [at 81.1 µM] (inactive)
11 | NC(=O)C1(N2CCCCC2)CCN(CCCC(=O)c2ccc(F)cc2)CC1 | -0.214% (inactive)
12 | O=C(/C=C/c1ccccc1)NCCO | -1.55% (inactive)
13 | O=C(O)Cc1cccc(-c2cc(CCCCCCc3ccc(O[C@H]4O[C@H](CO)[C@@H](O)[C@H](O)[C@@H]4O)c(-c4cccc(CC(=O)O)c4)c3)ccc2O[C@H]2O[C@H](CO)[C@@H](O)[C@H](O)[C@@H]2O)c1 | 0.0325% [at 0.55 µM] (inactive)
14 | O=C(Oc1ccccc1C(=O)O)c1ccccc1O | -0.677% (inactive)
15 | CN[C@@H]1[C@H](O)[C@H](NC)[C@H]2O[C@@]3(O)C(=O)C[C@@H](C)O[C@H]3O[C@@H]2[C@H]1O | 0.349% (inactive)

Assay: qHTS assay to identify small molecule agonists of the peroxisome proliferator-activated receptor delta (PPARd) signaling pathway - cell viability counter screen (AID 743211); also: nearly all actives have a fitted effect of over 55% in size
Conditions: PPARd-bla HEK293H viability, CellTiter-Glo luminescence, 17 h; series mostly up to 62.6 µM; activity change, negative = cytotoxicity: at the top concentration
Procedure, shortened: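 PPARd-bla HEK293H cells (UAS-beta-lactamase reporter) were treated with compounds for 17 h at 37 C. Viability was then read in the same wells by CellTiter-Glo luminescence after 30 min at room temperature.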

Row | SMILES | activity change, negative = cytotoxicity
16 | O=C(COCCOCCOCC(=O)Nc1c(I)cc(I)c(C(=O)O)c1I)Nc1c(I)cc(I)c(C(=O)O)c1I | 8.07% (inactive)
17 | Nc1cc(Cl)cc(S(=O)(=O)O)c1O | -6.47% [at 81.1 µM] (inactive)
18 | Cc1oc(=O)oc1CN1CCN(c2cc3c(cc2F)c(=O)c(C(=O)O)c2n3C(C)S2)CC1 (centres undefined) | 0.77% (inactive)
19 | COC(OC)C(C)c1ccccc1 (centres undefined) | -4.21% (inactive)
20 | CCNC(=O)/C=C/c1cccc(Br)c1 | -16.6% (inactive)
21 | N#CCCOCCOCCC#N | 6.02% (inactive)
22 | Nc1ccc(S(=O)(=O)NC(=O)c2ccccc2)cc1 | -1.98% (inactive)
23 | CCCOC(=O)CCCCC(=O)OCCC | 22.3% (inactive)
24 | COc1cc(C=O)ccc1OC(=O)C(C)C | -22.4% (inactive)
25 | CCC(O)C(C)(C)C (centres undefined) | 3.35% [at 81.1 µM] (inactive)
26 | O=C(O)c1c(Cl)ccc(Cl)c1Cl | 3.06% (inactive)
27 | CC(C)CCC(=O)CCC(C)C | 0.964% (inactive)
28 | Cc1cc(O)c2c(c1)C(=O)c1cccc(O)c1C2=O | -15.3% (inactive)
29 | CCC(=O)OCCC(C)CCC=C(C)C (centres undefined) | 7.86% (inactive)
30 | C=CCOc1c(Br)cc(C(C)(C)c2cc(Br)c(OCC=C)c(Br)c2)cc1Br | -3.62% (inactive)
31 | COc1cc2c3cc1Oc1cc(ccc1O)C[C@@H]1c4c(cc(OC)c(O)c4Oc4ccc(cc4)C[C@@H]3N(C)CC2)CC[N+]1(C)C | -2.13% (inactive)
32 | Cc1ccccc1N1CCN(CCc2nnc3n2CCCC3)CC1 | 5.97% (inactive)
33 | NS(=O)(=O)c1cc2c(cc1Cl)NC(CC1CCCC1)NS2(=O)=O (centres undefined) | 13.8% (inactive)
34 | CC(=O)c1ccc(OCC(=O)N2CCCCC2)cc1 | 8.92% (inactive)
35 | O=S(=O)(O)CCO | 4.64% [at 81.1 µM] (inactive)
36 | CNCc1ccccc1 | -3.08% (inactive)
37 | O=C1OC(=O)c2ccccc21 | 6.84% (inactive)
38 | CC(=O)OC(C)c1ccccc1 (centres undefined) | 9.44% (inactive)
39 | O=S1(=O)CCCC1 | -6.88% [at 81.1 µM] (inactive)
40 | Cc1cccc(C(=O)O)c1[N+](=O)[O-] | 5.9% (inactive)
41 | O=C(/C=C/c1ccccc1)NCCO | -1.27% (inactive)
42 | O=C(O)Cc1cccc(-c2cc(CCCCCCc3ccc(O[C@H]4O[C@H](CO)[C@@H](O)[C@H](O)[C@@H]4O)c(-c4cccc(CC(=O)O)c4)c3)ccc2O[C@H]2O[C@H](CO)[C@@H](O)[C@H](O)[C@@H]2O)c1 | 4.03% [at 0.55 µM] (inactive)
43 | O=C(Oc1ccccc1C(=O)O)c1ccccc1O | 0.761% (inactive)
44 | CN[C@@H]1[C@H](O)[C@H](NC)[C@H]2O[C@@]3(O)C(=O)C[C@@H](C)O[C@H]3O[C@@H]2[C@H]1O | -0.272% (inactive)
